Test results: PubChem BioAssay AID588342 (National Center for Advancing Translational Sciences (NCATS), 2011)
Hit rate of the full screen: of about 360,000 compounds, about 25,000 (6.9%) were called active. Roughly 9% stayed inconclusive and do not appear here. The sample holds actives, similar compounds and a random draw of the others, so the mix is not that of the screen. The call rests on the fitted dose curve; in most records, active means well fitted inhibition curve with a large enough effect; inconclusive means small, poorly fitted or top-dose-only effect; inactive means flat fitted curve, though single readings scatter.

biological target: Luciferin 4-monooxygenase (Photinus pyralis) (UniProt P08659); experiment: qHTS profiling assay for firefly luciferase inhibitor/activator using purifed enzyme and Km concentrations of substrates (counterscreen for miR-21 project); settings: purified FLuc, luminescence inhibition; series mostly up to 57.5 µM; activity change, negative = inhibition: at the top concentration; further: nearly all actives have a fitted effect of over 55% in size;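 on activity change, negative = inhibition: plate controls were vehicle for no effect and reference inhibitor for full effect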
Sequence (P08659 whole entry, looked up): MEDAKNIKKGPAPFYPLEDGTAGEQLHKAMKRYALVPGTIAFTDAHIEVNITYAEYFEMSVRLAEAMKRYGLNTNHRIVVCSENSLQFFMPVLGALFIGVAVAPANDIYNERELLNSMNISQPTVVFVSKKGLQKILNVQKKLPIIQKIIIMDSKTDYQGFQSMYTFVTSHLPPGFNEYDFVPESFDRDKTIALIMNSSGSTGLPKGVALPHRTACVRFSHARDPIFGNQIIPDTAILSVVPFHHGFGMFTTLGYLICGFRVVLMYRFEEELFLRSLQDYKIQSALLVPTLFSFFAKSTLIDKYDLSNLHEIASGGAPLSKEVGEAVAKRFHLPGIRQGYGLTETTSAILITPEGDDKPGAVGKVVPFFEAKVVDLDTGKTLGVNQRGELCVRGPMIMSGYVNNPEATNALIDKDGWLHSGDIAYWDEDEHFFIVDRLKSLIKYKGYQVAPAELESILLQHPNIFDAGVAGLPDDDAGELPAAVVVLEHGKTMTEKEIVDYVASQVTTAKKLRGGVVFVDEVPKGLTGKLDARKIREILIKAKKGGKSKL
How it was run: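 Purified P. pyralis luciferase (10nM final) with 10uM D-luciferin and 10uM ATP (Km levels) in 50mM Tris acetate pH 7.5, 10mM Mg acetate, 0.01% Tween-20, 0.05% BSA; qHTS 6-point titration, ~60 µM downward; luminescence read.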
Potency means the concentration at half of the fitted maximal effect.

SMILES | activity change, negative = inhibition | Potency
O=C(C1CCN(CC2CCCCC2)CC1)N1CCCC1 | 6.5% (inactive) | –
CCN(CC)S(=O)(=O)c1ccc(C(=O)N=c2sc3cccc(OC)c3n2C)cc1 | 2.03% (inactive) | –
Cn1c(N)c(C(=O)COC(=O)COc2ccc(Cl)cc2)c(=O)n(C)c1=O | 0.687% (inactive) | –
COc1cccc(C(=O)NC(=O)Nc2ccc(-c3cc(C(F)(F)F)nn3-c3ccccc3)cc2)c1 | -3.37% (inactive) | –
O=C(Nc1cc(Cl)cc(Cl)c1)c1ccc2c(c1)N(Cc1cccc(Cl)c1)C(=O)c1ccccc1S2=O (stereo unspecified) | -1.73% (inactive) | –
CC(C)(C)C1CCc2c(sc(NC(=O)c3ccccc3F)c2C(=O)N2CCCCC2)C1 (stereo unspecified) | -0.0444% (inactive) | –
Cc1cc(NC(=O)CN2CCCC(C)C2)n(-c2nc3ccccc3s2)n1 (stereo unspecified) | -0.742% (inactive) | –
COc1ccc(OC)c(NC(=O)c2cnn(-c3ccccc3Cl)c2NC(=O)c2ccco2)c1 | 5.56% (inactive) | –
Cc1ccc(NC(=S)NC2CCCC2)cc1 | – | 10.7 µM (active)
CC1CCC(C(C)C)C(=O)/C1=C\c1ccc(NC(=O)CCC(=O)O)cc1 (stereo unspecified) | – | 16.9 µM (active)
Cn1c(SCC(=O)Nc2ccc(Br)cc2F)nnc1-c1ccco1 | -15.5% (inactive) | –
O=C(Nc1ccccc1)O/N=C1\CCCCC1c1ccc([N+](=O)[O-])cc1[N+](=O)[O-] (stereo unspecified) | 4.78% (inactive) | –
CCCN(CC(=O)Nc1ccccc1C)C(=O)c1ccc2[nH]c3c(c2c1)CC(C)CC3 (stereo unspecified) | -4.18% (inactive) | –
CCc1nc2sc3c(Cl)ncnc3c2c2c1CCCC2 | 0.217% (inactive) | –
Cc1ccc(OC(=O)c2c(C)nn(-c3ccccc3)c2C)cc1 | – | 13.5 µM (active)
Clc1ccc(N/N=C/c2cccs2)nn1 | -5.8% (inactive) | –
COc1ccc2oc(C(=O)NCc3ccco3)c(C)c2c1 | – | 16.9 µM (active)
Cc1ccc(NC2=C(c3ccc(C(F)(F)F)cc3)C(=O)c3ccccc32)cc1F | -4.5% (inactive) | –
Cc1cc(C)c(NC(=O)CCc2c(C)nc3c(c(C)nn3C(C)(C)C)c2C)c(C)c1 | 2.9% (inactive) | –
Cc1ccc(NNC(=O)C2CCC2)cc1C | -2.48% (inactive) | –
COC(=O)c1cc2c(N)c(C(=O)c3ccc(Cl)cc3)sc2nc1C(OC)OC | -11.4% (inactive) | –
COc1cc(Cl)c(C)cc1NC(=O)CN1CCCCCC1 | -4.1% (inactive) | –

SMILES | activity change, negative = inhibition | Potency
Cc1cccc(Cn2c(=O)n(CCC(=O)NCCc3ccc(Cl)cc3)c(=O)c3sccc32)c1 | -3.53% (inactive) | –
CSCCC(NS(=O)(=O)c1ccc2c(c1)oc(=O)n2C)C(=O)NC1CCCc2ccccc21 (stereo unspecified) | 5.78% (inactive) | –
CCOC(=O)c1ccc(NC(=O)Cn2c(=O)cc(C)c3c(C)nn(-c4cccc(F)c4)c32)cc1 | -1.71% (inactive) | –
Cc1ccccc1OCc1nnc(SCC(=O)N2c3ccccc3Sc3ccc(Cl)cc32)o1 | 2.4% (inactive) | –
CCOc1ccc(NC(=O)CN(C)C(=O)CCSc2ccc(F)cc2)cc1OCC | 3.51% (inactive) | –
O=C(N/N=C/c1ccsc1)c1cc(O)cc(O)c1 | – | 21.3 µM (active)
O=C(NCCc1ccccc1)c1ccc2c(c1)N(Cc1ccccc1)C(=O)c1ccccc1S2(=O)=O | -0.938% (inactive) | –
C/C(=N\Nc1ncc(Cl)cc1Cl)c1cccs1 | – | 9.53 µM (active)
CCc1nnc(SCc2nc(-c3cccc(C)c3)oc2C)c2cc3sc(C)cc3n12 | -0.968% (inactive) | –
O=C(CSc1ncn[nH]1)Nc1nc(-c2cccc([N+](=O)[O-])c2)cs1 | -12.7% (inactive) | –
Cc1cccc(NC(=O)c2ccccc2NC(=O)C(C)(C)C)n1 | 12.6% (inactive) | –
COC(=O)c1ccc(Cn2c(SCC(=O)N(C)c3ccccc3)nc3ccccc32)cc1 | -16.2% (inactive) | –
COc1ccc(CCNC(=O)Cn2c(=O)n(-c3ccccc3)c(=O)c3c(C)c(C)sc32)cc1OC | -0.147% (inactive) | –
Cc1ccc(Nc2nc3ccccc3nc2-n2nc(C)cc2C)c(Cl)c1 | -1.86% (inactive) | –
COc1ccc(C[C@H](C(=O)O)N2C(=O)c3ccc(C(=O)O)cc3C2=O)cc1 | 2.08% (inactive) | –
O=C(Nc1ccccn1)C1CCN(S(=O)(=O)c2ccc3c(c2)OCCO3)CC1 | – | 19 µM (active)
C/C(=N\NC(=O)c1cccc([N+](=O)[O-])c1)c1cccnc1 | 0.224% (inactive) | –
CCn1c2ccccc2c2cc(CC(N)=O)ccc21 | -9.05% (inactive) | –
O=C1/C(=C/c2ccc(F)cc2)SC(=S)N1CCCC(=O)N1CCCCC1CCO (stereo unspecified) | -5.92% (inactive) | –
COc1cccc(-n2c(=O)c3c(C)c(C(=O)N(C)C)sc3n(Cc3cccc(C)c3)c2=O)c1 | -3.37% (inactive) | –
CCc1ccc2oc(-c3ccc(N)cc3)nc2c1 | – | 0.19 µM (active)
CC[C@]1(c2ccccc2OC)C(=O)N(C(=O)OC)N1C(=O)OC | -0.0873% (inactive) | –

SMILES | activity change, negative = inhibition | Potency
O=C(Nc1c2c(nc3ccccc13)CCCC2)c1ccccc1Br | -0.545% (inactive) | –
CN(C)S(=O)(=O)c1cccc(NC(=O)COC(=O)c2cc(=O)[nH]c(=O)[nH]2)c1 | 1.02% (inactive) | –
O=C(CN1CCN(c2ccccn2)CC1)NC1CCCCC1 | -0.747% (inactive) | –
COC(=O)c1ccc(C(=O)OC)c(NC(=S)N2CCN(c3ccc(F)cc3)CC2)c1 | 3.87% (inactive) | –
O=C(Nc1c(-c2ccc(F)cc2)nc2ccccn12)c1cccc(F)c1 | -11.9% (inactive) | –
O=C(CC1N=C2c3ccccc3N=C(SCc3ccc(F)cc3)N2C1=O)NCc1cccs1 (stereo unspecified) | -18% (inactive) | –
COc1cccc(-c2nc3cc(C)ccc3o2)c1 | – | 0.757 µM (active)
O=C(Cc1ccccc1)NNC(=O)C1CCN(c2ncccn2)CC1 | -1.06% (inactive) | –
O=C(Nc1ccccc1)c1ccc(NC(=O)c2cccs2)cc1 | -0.452% (inactive) | –
O=C(Nc1ccon1)c1sc2ccccc2c1Cl | – | 7.57 µM (active)
CC(C)(C)C(=O)OCc1nc(-c2ccc(O)c(O)c2)cs1 | – | 4.26 µM (active)
CC(C)(C)OC(=O)N/N=C/c1ccc(C(=O)O)cc1 | – | 19 µM (active)
O=C(Nc1ccc(NC(=O)c2ccco2)c(Cl)c1)c1cccc([N+](=O)[O-])c1 | 1.09% (inactive) | –
Brc1ccc2nc(N3CCCC3)sc2c1 | – | 7.57 µM (active)
CN(C)S(=O)(=O)N1CCC(Oc2cccc(C(=O)NCCCC3CCCC3)c2)CC1 | – | 16.9 µM (active)
CCc1nc2onc(C)c2c(=O)n1CC(=O)O | -0.818% (inactive) | –
O=C(c1ccc(Cl)c(S(=O)(=O)N2CCCCCC2)c1)N1CCN(c2ccc(O)cc2)CC1 | 4.76% (inactive) | –
NNC(=O)c1ccc(Cl)cc1Cl | 2.1% (inactive) | –
Cn1c(NC(=O)c2ccc3c(c2)OCO3)cc(=O)n(C)c1=O | 0.456% (inactive) | –
CCC(=O)c1cc2c(cc1NC(=O)c1cccs1)OCCO2 | -16.3% (inactive) | –
COc1cccc(CNC(=O)Cn2ncn3c(cc4ccccc43)c2=O)c1 | 3.75% (inactive) | –
COc1cc(OC)c(NC(=O)Cc2ccc(-n3c(C)nc4cccnc43)cc2)cc1Cl | -14.7% (inactive) | –

SMILES | activity change, negative = inhibition | Potency
CC1CCCN(c2cc3c(cc2F)c(=O)c(S(=O)(=O)c2cccc(Cl)c2)cn3Cc2ccccc2)C1 (stereo unspecified) | 1.02% (inactive) | –
COc1cccc(NC(=O)CN(C)C(=O)CSC(=S)N2CCCC2)c1 | 2.27% (inactive) | –
Oc1cccc2ccc(/C=C/c3ccc(Br)s3)nc12 | – | 6.75 µM (active)
CC(=O)Nc1ccc(-c2nc3ccccc3o2)cc1 | – | 3.01 µM (active)
Cc1cccc(C(=O)Nc2ccc(S(=O)(=O)N3CCCCC3c3cccnc3)cc2)c1 (stereo unspecified) | 3.83% (inactive) | –
CC(=O)c1ccc(N2CCN(C3C(=O)c4ccccc4N3C(C)=O)CC2)cc1 (stereo unspecified) | -11.4% (inactive) | –
CCn1c(SCC(=O)Nc2nccs2)nnc1-c1ccncc1 | -0.256% (inactive) | –
COc1ccc(CNC(=O)c2ccc3oc(C(C)C)nc3c2)cc1 | – | 15.1 µM (active)
O=C1/C(=C/c2coc3ccc(O)cc3c2=O)SC(=S)N1c1ccccc1 | -7.68% (inactive) | –
Cc1cccc(CNC(=O)c2cnc3sc(N4CCCCC4)nn3c2=O)c1 | -1.04% (inactive) | –
CCN(CCCNC(=O)c1cc2cc3cc(OC)ccc3nc2s1)c1ccccc1 | -6.12% (inactive) | –
CCOc1ccc(NC(=S)N2CCCCCC2)cc1 | -7.6% (inactive) | –
Cc1ccc(CNS(=O)(=O)c2ccc(C(=O)N(C)C)s2)cc1 | -9.37% (inactive) | –
CN(c1ccccc1)S(=O)(=O)c1ccc(C(=O)NCCc2ccccc2)cc1 | -2.94% (inactive) | –
COCCn1c(C)cc(C(=O)COC(=O)CNC(=O)c2ccco2)c1C | -9.9% (inactive) | –
COc1cccc(C(c2c(O)cc(C)n(Cc3ccco3)c2=O)N2CCN(c3ccccc3)CC2)c1 (stereo unspecified) | -13.6% (inactive) | –
O=C(NCc1ccncc1)c1cccc(NS(=O)(=O)c2ccc(F)c(F)c2)c1 | 11.6% (inactive) | –
Cc1ccc(Cl)cc1NC(=O)/C(C#N)=C\c1cn(Cc2ccc(F)cc2)c2ccccc12 | 0.524% (inactive) | –
COc1ccc(CC(=O)Nc2nnc3n2CCS3)cc1OC | -3.34% (inactive) | –
O=C(Cn1c(=O)n(Cc2cccs2)c(=O)c2cccnc21)Nc1ccc(F)cc1 | -12.1% (inactive) | –
Clc1ccc(Cc2nnc(-c3cccs3)o2)cc1 | – | 19 µM (active)
CCN(CC(=O)NCCc1ccccc1)S(=O)(=O)c1ccc(C)cc1 | 0.229% (inactive) | –

SMILES | activity change, negative = inhibition | Potency
c1csc(-c2nc(-c3ccncc3)no2)c1 | – | 13.5 µM (active)
CCS(=O)(=O)C1=NSC2=NC(=O)/C(=C\c3cc(C)n(-c4cccc(OC)c4)c3C)C(=N)N21 | – | 6.75 µM (active)
Cc1nc(C)c2c(c1C(F)(F)F)-c1ccccc1C2(F)F | -3.1% (inactive) | –
CCCCc1nn2c(=O)cc(COC(=O)c3cccc(NC(=O)COc4ccccc4)c3)nc2s1 | -7.88% (inactive) | –
Cc1noc(C)c1COc1ccc2ccc(=O)oc2c1 | 0.0642% (inactive) | –
CCCCN(CC)CCCNC(=O)c1nn(C)c2c1CSc1ccccc1-2 | -2.58% (inactive) | –
CC1CCCN(Cc2c(O)ccc3c(=O)c(Oc4ccc(C(C)(C)C)cc4)c(C(F)(F)F)oc23)C1 (stereo unspecified) | -0.574% (inactive) | –
CCc1ccc(NC2Nc3cc(C)nn3S2)cc1 (stereo unspecified) | – | 4.78 µM (active)
Cc1ccc(C(=O)N/N=C/c2sc(=O)n(Cc3cccc(C(=O)O)c3)c2Cl)cc1 | – | 16.9 µM (active)
COc1ccc(S(=O)(=O)N2CCN(CC(=O)N3c4ccccc4CC3C)CC2)cc1OC (stereo unspecified) | -2.58% (inactive) | –
COC(=O)c1ccccc1NC(=O)c1cc(-c2ccccc2O)no1 | -15.2% (inactive) | –
COc1cc(Cl)c(NC(=O)CC(C)S(=O)(=O)c2cc3c(cc2C)NC(=O)CO3)c(OC)c1 (stereo unspecified) | 4.64% (inactive) | –
COC(=O)[C@@H]1CCCN1C(=O)c1cc(COc2cccc3cccnc23)on1 | -2.66% (inactive) | –
CC1(C)CC(=O)C=C(c2ccc3ncccc3c2)C1 | -12.7% (inactive) | –
CN1CCN(C(=O)/C(=C\c2ccc3c(c2)OCO3)NC(=O)c2cccs2)CC1 | 0.0977% (inactive) | –
COC(=O)c1ccc(COC(=O)CNC(=O)c2cccc(OC)c2)o1 | -18% (inactive) | –
CCc1ccc(Sc2cc(C(=O)NCCCOC(C)C)c3ccccc3n2)cc1 | -16.5% (inactive) | –
CCN(CC)Cc1cc(C(C)=O)ccc1O | -1.11% (inactive) | –
